Assay outcomes deposited in PubChem BioAssay by several laboratories.
This excerpt belongs to a sample that is enriched for hits.
HePTP inhibitor – human HePTP phosphatase inhibition. P35236. inhibition, % at 20 µM. recombinant HePTP phosphatase activity, OD absorbance. AID 521. 0.64% of 110,000 active; in the data active = inhibition above about 50%;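 note: plate controls were vehicle for no effect and reference inhibitor for full effect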
Target sequence (P35236 whole entry, looked up): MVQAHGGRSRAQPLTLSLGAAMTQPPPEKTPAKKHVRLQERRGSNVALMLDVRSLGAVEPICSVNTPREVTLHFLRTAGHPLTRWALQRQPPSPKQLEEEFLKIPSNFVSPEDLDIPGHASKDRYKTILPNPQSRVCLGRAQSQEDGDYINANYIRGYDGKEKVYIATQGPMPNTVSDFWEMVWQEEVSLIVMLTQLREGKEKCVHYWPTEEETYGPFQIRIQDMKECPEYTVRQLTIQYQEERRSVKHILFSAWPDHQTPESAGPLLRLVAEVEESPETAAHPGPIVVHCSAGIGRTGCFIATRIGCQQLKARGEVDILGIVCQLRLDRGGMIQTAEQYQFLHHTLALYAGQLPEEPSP
D1 mod – D1 dopamine receptor (human) allosteric modulation | P21728 | B-score at 10 µM | HEK293 D1, CRE-luciferase, dopamine EC30 potentiation; actives deviate in either direction | 5.9% of 58,000 active | AID 641;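 active = luminescence count or its row- and column-corrected plate score outside the 99.7% band of the plate's sample wells, on either side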
Candida biofilm – kills Candida albicans biofilms | C. albicans biofilm + clotrimazole, Alamar Blue | inhibition, % at 6 µM | 0.14% of 85,000 active;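 active = inhibition above 20%; inactive = inhibition below 20%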;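 note: preformed 24 hr biofilms exposed to compound for 48 hr; 0% = biofilm without compound and 100% = blank killed by clotrimazole plus chlorhexidine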
PLAP activator – activates human placental alkaline phosphatase; P05187; purified PLAP enzyme, luminescent substrate read-out; hits give high values; activation fold at 20 µM; 1.2% of 96,000 active; AID 696; in the data active = activation fold above about 2
DAT uptake mod – modulates human dopamine transporter uptake under cocaine. Q01959. LLC-PK1 hDAT cells, [14C]-dopamine uptake with cocaine IC80; actives deviate in either direction. B-score at 10 µM. 1.3% of 110,000 active. AID 449768;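 active = Z score or B-score, a plate-position-corrected score, falls beyond the plate's 99.7% confidence bounds, in either direction; inactive = both scores lie inside the 99.7% bounds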;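 note: scored against the spread of the other compound wells on the same plate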
TNAP act mid DEA – activates human TNAP at intermediate phosphate acceptor concentration; 64,000 tested, under 10 active; purified TNAP, CDP-star luminescence, 100 mM DEA, 30 min; hits give high values; scale: 0 levamisole-inhibited, 1 vehicle-only enzyme; activation factor at 20 µM; P05186;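 active = activation factor of at least 2 at 20 µM, relative to controls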
* marks the source's active call; other numbers are inactive results; . = no result shown.

SMILES	HePTP inhibitor	D1 mod	Candida biofilm	PLAP activator	DAT uptake mod	TNAP act mid DEA
O=C(NCCN1CCOCC1)c1cc(-c2ccc(Br)cc2)nc2ccccc12	104*	.	.	.	.	.
Cc1ccc(O)c(O)c1	.	.	.	.	0.88	.
COc1nsnc1NS(=O)(=O)c1ccc(NC(=S)NC(=O)c2sc3cc(F)ccc3c2Cl)cc1	102*	.	.	.	.	.
Cc1[nH]c2ccccc2c1SCCN	-5	-0.28	10	.	0.3	1
Cc1[nH]c2ccccc2c1SCc1ccccc1	.	.	.	.	-2.7*	.
COC(=O)c1cc(C(=O)Nc2ccc(Cl)cc2Cl)cc([N+](=O)[O-])c1	-8	.	.	.	.	.
COC(=O)c1c(N)n(-c2cc(OC)cc(OC)c2)c2nc3ccccc3nc12	6	3.3*	3	.	.	0.8
CCCOc1ccc(-c2cc(C(=O)NCCCN3CCOCC3)c3ccccc3n2)cc1	103*	.	.	.	.	.
O=C(N/N=C/c1cccs1)c1cc(-c2ccc3ccccc3c2)n[nH]1	99*	.	.	1.4	0.56	.
CN(C)c1cc(N/N=C/c2ccc([N+](=O)[O-])cc2)nc(N(C)C)n1	9	.	.	.	.	.
Cc1ccc(-c2cc3nc(-c4ccccc4)cc(C)n3n2)cc1	-13	.	.	.	.	.
Cc1cc2oc(=O)cc(CN3CCOCC3)c2cc1C	.	.	4	0.7	-0.59	.
Nc1ccc(Br)cc1/C(=N/O)c1ccccc1	2	.	.	.	.	.
Fc1ccccc1OCCCCn1ccnc1	4	.	.	.	.	.
Cn1c(O)c(N=NC(=S)NC2CCS(=O)(=O)C2)c2ccccc21 (stereo not drawn)	-7	.	.	.	.	.
NC(=S)N/N=C/c1ccc(-c2cccc(Cl)c2Cl)o1	-11	.	.	.	.	.
Cc1ccc2c(c1)C(N1CCCC1=O)CC(c1ccco1)N2 (stereo not drawn)	4	-4.4*	.	1.2	0.39	0.9
COC(=O)CNc1c(-c2ccccn2)nc2ccc(Br)cn12	6	-1.7	.	1.1	-7.2*	0.9
CCCCCc1c(C)nc(Nc2nc(C)c3cc(OC)ccc3n2)[nH]c1=O	10	2.6	6	2*	1	1.1
COc1cccc(/C=N/n2c(N)nc3ccccc32)c1OC	.	.	-2	1.5	0.018	.
Cc1cc(C)c(S(=O)(=O)N(C)C2CCCCC2)c(C)c1	-4	.	.	.	.	.
CC1=CC(C)(C)N(S(=O)(=O)c2ccc(C)cc2)c2cc(C)ccc21	.	.	-1	0.8	-2*	.
O=C1NC(=O)N(c2ccc(Cl)cc2)C(=O)/C1=C/c1cc(Cl)c(O)c(Cl)c1	4	.	.	.	.	.
O=c1c2c3c(sc2nc(SCc2ccccc2Cl)n1-c1ccccc1)CCC3	9	.	.	.	.	.
CCOC(=O)c1c(C)n(C)c2ccc(OCC(O)Cn3nc(C)c(Br)c3C)cc12 (stereo not drawn)	.	0.093	.	.	-8.5*	.
SMILES	HePTP inhibitor	D1 mod	Candida biofilm	PLAP activator	DAT uptake mod	TNAP act mid DEA
CCOc1cc(CNCCSc2nnnn2C)cc(Br)c1OCc1ccccc1	.	.	.	2*	1	.
O=C(Nc1ccccn1)c1cc2ccccc2o1	.	.	4	.	-1.2	.
O=C(CCS(=O)(=O)c1cccc2nsnc12)NC1CCCCCC1	.	.	0	1	0.58	.
CCOC(=O)c1[nH]c2c([N+](=O)[O-])cc(C)cc2c1C	-5	.	.	.	.	.
Cc1cc(N2C(=O)NC(=O)/C(=C\c3ccc([N+](=O)[O-])o3)C2=O)ccc1Br	104*	.	.	.	.	.
O=C(O)c1cc(-c2cccc(Cl)c2)nc2ccccc12	104*	.	.	.	.	.
O=C(NC(=S)Nc1ccc(Oc2ccccc2)cc1)c1ccc(Cl)cc1	.	.	.	0.8	2.6*	.
COc1ccc(Nc2nc(N)nc(CN3CCc4ccccc4C3)n2)cc1	11	2.3	6	1.6	1.2	0.9
CC(C)CCn1c(=O)c2ccccc2n2c(COC(=O)c3ccc(S(=O)(=O)N(C)C)cc3)nnc12	5	1.3	9	1	.	0.9
COc1ccc(/C=N/NC(=O)CSc2nnc(C)n2-c2ccccc2)c(OC)c1OC	.	.	.	1.1	-0.1	.
Cc1ccc(C)c(N2CCN(C(=O)CC3Sc4ccccc4NC3=O)CC2)c1 (stereo not drawn)	-2	0.71	3	1.1	3.4*	1
Cc1ccc(O)c(Sc2cc(C)ccc2O)c1	7	0.27	8	2.5*	1.1	1.1
COc1ccc(-c2nnn(CC(=O)N(CC(=O)NC3CCCC3)c3cccc(C)c3)n2)cc1OC	0	0.56	-3	1.5	2.8*	0.9
